Screens: PubChem BioAssay, National Center for Advancing Translational Sciences (NCATS)
LmPK inh = blocks Leishmania mexicana pyruvate kinase activity. Q27686. purified LmPK, Kinase-Glo ATP luminescence, 1 h. Potency, µM (doses to about 57.5 µM), most hits filed as inhibitors. 290,000 tested, 0.37% active
Target sequence (Q27686 whole entry, looked up): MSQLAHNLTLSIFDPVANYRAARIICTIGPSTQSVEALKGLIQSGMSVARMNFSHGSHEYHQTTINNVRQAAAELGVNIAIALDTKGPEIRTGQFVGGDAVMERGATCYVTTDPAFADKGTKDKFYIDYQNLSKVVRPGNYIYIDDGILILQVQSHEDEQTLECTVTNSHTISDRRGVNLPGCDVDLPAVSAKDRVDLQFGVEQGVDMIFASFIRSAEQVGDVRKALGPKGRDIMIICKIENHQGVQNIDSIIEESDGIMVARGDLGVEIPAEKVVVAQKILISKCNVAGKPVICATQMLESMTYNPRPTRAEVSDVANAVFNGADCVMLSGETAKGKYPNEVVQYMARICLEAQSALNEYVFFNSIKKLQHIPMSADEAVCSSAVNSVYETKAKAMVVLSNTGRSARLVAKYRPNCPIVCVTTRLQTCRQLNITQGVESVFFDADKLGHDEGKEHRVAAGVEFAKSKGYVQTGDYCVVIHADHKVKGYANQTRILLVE
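Purified LmPK (0.1 nM) with 0.5 mM PEP and 0.1 mM ADP in imidazole buffer pH 7.2 with MgCl2/KCl, 1 h at room temperature. ATP formed was read by luciferase luminescence and normalized to no-enzyme and uninhibited controls.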
Shiga toxin inh = blocks Shiga toxin action in Vero cells | 290,000 tested, 9.2% active | Vero cells, Shiga toxin protein synthesis inhibition reporter | inhibition, % at 38.7 µM; in the data active = inhibition mostly above about 28%, no sharp cut-off; inactive = mostly below about 43%
Cycloheximide cs = counter-screen for Shiga toxin inhibitors: cycloheximide protein synthesis inhibition; 300,000 tested, 12% active; cell reporter, cycloheximide protein synthesis inhibition counterscreen; max response, %; in the data active = max response mostly above about 13%, no sharp cut-off; inactive = mostly below about 14%; also: read at 38.3 µM for the half of the compounds with a filed dose
Pf growth 48h = P. falciparum growth inhibition at 48 hours (one generation) | P. falciparum luciferase growth in erythrocytes, 48 h | Potency, µM (titrated, usually from 28.7 µM), most hits filed as inhibitors | 310,000 tested, 5.9% active | AID 504832
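Luciferase-expressing P. falciparum in infected erythrocytes (2% hematocrit, 0.1% parasitemia final) in RPMI 1640/0.5% Albumax were exposed to compound for 48 hours at 37 C, 5% CO2; growth read as luminescence.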
Pf growth 96h = P. falciparum growth inhibition at 96 hour, primary screen for plastid delayed-death inhibitors; P. falciparum luciferase reporter growth, 96 h; Potency, µM (highest dose often 28.7 µM), hits mostly inhibitors; 320,000 tested, 6.9% active; AID 504834
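Two parasite generations (96 h, 37 C, 5% CO2) of compound exposure in infected erythrocytes (0.05% parasitemia, 2% hematocrit). Luciferase-reporter P. falciparum; decreased luminescence indicates inhibited growth, aimed at apicoplast-acting delayed death.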
Of the large screens only hits and unclear results are named; the others gave an inactive call. Rows were chosen to be rich in hits. Some 22% of all compounds tested hit in one or more screens of this group. Unless noted, calls follow the shape of the dose curve; as a rule, active = well fitted inhibition curve with a large enough effect; inconclusive = small, poorly fitted or top-dose-only effect, or another doubt; inactive = no such curve, though single readings can be large or run the other way.

O=C(c1cc(-c2cccs2)on1)N1CCCc2ccccc21	Shiga toxin inh 73, Cycloheximide cs 39
Oc1ccc(Br)cc1CNc1nccs1	Pf growth 48h inconclusive, Pf growth 96h inconclusive
COc1cc(CCC(=O)Nc2nnc(C)s2)cc(OC)c1OC	none
CN(CC1COCCO1)C(=O)c1cc(COc2c(F)cccc2F)on1 (stereo not drawn)	Shiga toxin inh 53, Cycloheximide cs 27
c1cc(CSc2nnc(-c3ccc4c(c3)OCO4)o2)ccn1	Shiga toxin inh 87.6, Cycloheximide cs 43.7
CCSc1nsc(NC(=O)Nc2cccc(F)c2)n1	Cycloheximide cs 39, Pf growth 48h 5.9µM (no result: Shiga toxin inh)
CCSc1nnc(Nc2ccc(C)cc2)s1	Shiga toxin inh 124, Cycloheximide cs 38
Cc1ccc2[nH]cc(CCNC(=O)c3cccs3)c2c1	none
O=C(CSc1nc2ccccc2[nH]1)Nc1ccc2[nH]c(=O)[nH]c2c1	none (no result: LmPK inh, Shiga toxin inh, Cycloheximide cs)
COc1ccc(NC(=O)Nc2nnc(C(C)(C)C)s2)cc1	Shiga toxin inh 49.5, Cycloheximide cs 23.3
O=C(NCCc1ccccc1)NC1CCCCC1	Shiga toxin inh 52, Cycloheximide cs 39
Cc1cc(C(=O)COC(=O)c2ccc[nH]c2=O)c(C)n1C	none
CC(=O)c1ccc(N2CCN(c3ccc(S(=O)(=O)NCCN(C)C)cc3[N+](=O)[O-])CC2)cc1	Pf growth 48h inconclusive, Pf growth 96h inconclusive
CCn1c(N2CCN(C(=O)c3ccco3)CC2)nc2ccccc21	none
Cc1ccc(Cn2nc(C(=O)Nc3ccc(Br)cc3)cc2C)cc1	Shiga toxin inh 154.2, Cycloheximide cs 53.9
Cc1ccc(NC(=O)C(C)OC(=O)COc2cccc(C(F)(F)F)c2)cc1 (stereo not drawn)	none (no result: LmPK inh, Shiga toxin inh, Cycloheximide cs)
O=C(CNC(=O)c1cccc(F)c1)N/N=C/c1ccc([N+](=O)[O-])s1	Pf growth 96h inconclusive
Cn1c(CNC(=O)c2ccco2)nnc1SCC(=O)Nc1c(F)cc(F)cc1Br	none
CSCCC(NC(=O)COc1ccccc1)C(=O)O (stereo not drawn)	none
CCN1CCN(c2ccc(S(=O)(=O)N3CCCCC3)cc2NC(=O)Cc2ccc(OC)cc2)CC1	Pf growth 48h 9.28µM, Pf growth 96h 5.86µM
O=C(CCCc1nc(-c2ccccc2Cl)no1)NC1CCCCC1	none
O=C(NC(C(=O)N/N=C/c1cc([N+](=O)[O-])ccc1O)c1n[nH]c(=O)c2ccccc12)c1ccccc1 (stereo not drawn)	Pf growth 48h inconclusive, Pf growth 96h inconclusive
O=C(COc1ccccc1Br)Nc1ccccc1C(F)(F)F	Shiga toxin inh 60.8, Cycloheximide cs 23.1
Cc1cccc(C)c1NC(=O)c1cnccn1	Pf growth 96h inconclusive
COc1ccccc1C(=O)NC(=O)CSc1nc(C)cs1	none (no result: LmPK inh, Shiga toxin inh, Cycloheximide cs)
Cc1cc(-c2ccccc2)nc(SCC(=O)N2CCCC2)n1	none
CCOC(=O)c1cc2sc(C)cc2n1C(C)C(=O)OCC (stereo not drawn)	Pf growth 96h 0.83µM
O=C1C(CSCc2ccccc2)NC(=S)N1c1ccccc1 (stereo not drawn)	Pf growth 48h inconclusive
CC(=O)Nc1cccc(OCC(O)Cn2cnc3ccccc32)c1 (stereo not drawn)	none
COCCN(CCOC)c1nc(-c2ccc(C)cc2)nc2ccccc12	Shiga toxin inh 73.0, Cycloheximide cs 12.8, Pf growth 96h inconclusive
COc1ccc2c(c1OC)C(=O)N(c1ccccc1)C2=O	Shiga toxin inh 47.2, Cycloheximide cs 39.4
CCN(CC)S(=O)(=O)c1ccc(N2CCCC2)c(NC(=O)Cc2c(F)cccc2Cl)c1	none
Cc1ccc(-c2ccc(/C=N/NC(=O)CN3CCCC3)o2)cc1Cl	none
CS(=O)(=O)c1ccc2nc(NC(=O)C3=NN(c4ccccc4)C(=O)CC3)sc2c1	Pf growth 48h inconclusive
CCN(CC)CCNC(=O)c1ccc2c(=O)n(C3CCCC3)c(=S)[nH]c2c1	Pf growth 48h 2.3µM
CC1Cc2nc(SCC(=O)Nc3ccc(F)cc3F)n(C)c(=O)c2S1 (stereo not drawn)	Pf growth 48h 6.6µM, Pf growth 96h inconclusive
O=[N+]([O-])c1cccc(-c2csc(N/N=C/c3cccc(O)c3)n2)c1	Shiga toxin inh 104.5, Cycloheximide cs 28.0
CC(=O)Oc1ccc(C(=O)[C@H]2[C@H]3C(=O)N(c4ccccc4)C(=O)[C@H]3[C@@H]3C=CC=NN32)cc1	none
Cc1ccccc1CCNC(=O)C1CCN(S(=O)(=O)c2ccc(-n3cnnn3)cc2)CC1	Pf growth 48h inconclusive, Pf growth 96h 13µM
COc1cccc(/C=C2/Oc3ccccc3N(CC(=O)NCC3CCCO3)C2=O)c1 (stereo not drawn)	Pf growth 48h inconclusive
COC1=C2C[C@@H](C)C[C@H](OC)[C@H](O)[C@@H](C)/C=C(\C)[C@H](OC(N)=O)[C@@H](OC)/C=C\C=C(/C)C(=O)NC(=CC1=O)C2=O	none (no result: LmPK inh, Pf growth 48h, Pf growth 96h)
CCn1cc([N+](=O)[O-])c(C(=O)Nc2nc3ccc(OC)cc3s2)n1	Cycloheximide cs 15.0
O=[N+]([O-])c1ccc(N2CCN(S(=O)(=O)c3ccccc3)CC2)cc1	none
O=C(Cc1cccc2ccccc12)Nc1c(F)cccc1F	Shiga toxin inh 58.3, Cycloheximide cs 18.1
COC1(C)CC(c2ccccc2)c2c(c3ccccc3oc2=O)O1 (stereo not drawn)	none (no result: LmPK inh, Pf growth 48h, Pf growth 96h)
Cc1ccc2cc(CN(c3cccc(C)c3C)S(=O)(=O)c3ccccc3)c(=O)[nH]c2c1	Pf growth 48h inconclusive
COc1ccc(C(=O)CCC(C)(C)[N+](=O)[O-])cc1	Cycloheximide cs 32, Pf growth 48h inconclusive
O=C1CCN(Cc2nc(-c3ccc(Cl)cc3)no2)CCN1	Pf growth 96h 10.4µM
COc1ccc(N(C(=O)c2cccnc2)S(=O)(=O)c2ccc(Cl)cc2)cc1	Pf growth 96h 5.2µM
CCC(C)(C)n1nnnc1CN1CCC(NC(=O)c2ccc(Br)cc2)CC1	Pf growth 48h inconclusive, Pf growth 96h 4.15µM
O=C1NC2(Nc3ccccc31)C(=O)Nc1ccccc12 (stereo not drawn)	Shiga toxin inh 59, Cycloheximide cs 24, Pf growth 48h inconclusive
